Records with an inconclusive call do not appear. Active and inactive are the calls of the source. Calls follow the shape of the dose curve; as a rule, active = well fitted cell-killing curve with a large enough effect; inconclusive = small, poorly fitted or top-dose-only effect, or effect the other way; inactive = no such curve, though single readings can be large or run the other way.

Test [1] is described as follows: Viability qHTS for spleen associated tyrosine kinase inhibitor (SYKi) naive MV4-11 cells (AID 1963823). Also: nearly all actives have a fitted effect of over 40% in size. In outline:
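In this viability screen, compounds acted on SYK inhibitor naive MV4-11 cells for three days (72 hr, 37 C). Remaining viable cells were measured by CellTiter-Glo luminescence following a 10 min room-temperature development.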
In general terms: qHTS replaces the single test concentration by a dilution series.

A short description of test [2]: Viability qHTS for spleen associated tyrosine kinase inhibitor (SYKi) drug resistant MV4-11 cells (AID 1963824). Also: nearly all actives have a fitted effect of over 35% in size. In outline: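 SYK inhibitor-resistant MV4-11 AML cells, 500 per well, added to predispensed compounds and incubated 72 hr at 37 C, 5% CO2. Viability measured by CellTiter-Glo luminescence after 10 min at room temperature.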
Potency is read from the fitted curve at half-maximal effect.

As to `COC(=O)c1sccc1S(=O)(=O)Nc1ccc(Nc2ccccc2)cc1OC`, the results for the Potency in test [1] and in test [2] were 5.17 µM (active) and 3.26 µM (active), respectively.

Take `COC(=O)C1=COC(O[C@@H]2O[C@H](COC(=O)/C=C/c3ccc(O)cc3)[C@@H](O)[C@H](O)[C@H]2O)C2C(CO)=CCC12` (some centres undefined): the Potency result in test [1] and in test [2] was “inactive” throughout.

Regarding `CC(=O)O[C@H]1CC(C)(C)CC2[C@]13CO[C@@]21CCC2[C@@]4(C)CC[C@H](O[C@@H]5OC[C@H](O[C@@H]6O[C@H](CO)[C@@H](O)[C@H](O)[C@H]6O[C@@H]6OC[C@@H](O[C@@H]7O[C@H](CO)[C@@H](O)[C@H](O)[C@H]7O)[C@H](O)[C@H]6O)[C@H](O)[C@H]5O[C@@H]5O[C@H](CO)[C@@H](O)[C@H](O)[C@H]5O)[C@@](C)(CO)C4CC[C@@]2(C)[C@]1(C)C[C@H]3O` (some centres undefined), the Potency in test [1] is 1.55 µM (active); in test [2], 1.23 µM (active).

For the molecule `CC1(C)CC[C@]23CO[C@@]4(CCC5[C@@]6(C)CC[C@H](O[C@@H]7OC[C@H](O[C@@H]8O[C@H](CO)[C@@H](O)[C@H](O)[C@H]8O[C@@H]8OC[C@@H](O)[C@H](O)[C@H]8O)[C@H](O)[C@H]7O)[C@@](C)(CO)C6CC[C@@]5(C)[C@]4(C)CC2=O)[C@@H]3C1` (some centres undefined), the Potency in test [1] was 3.1 µM (active); in test [2], 4.91 µM (active).

With `N#Cc1cc(-c2n[nH]c(-c3ccncc3)n2)ccn1`, the Potency entry in test [1] and in test [2] was “inactive” throughout.

With `CCOC(=O)C(CCc1ccccc1)NC1CSC(c2cccs2)CN(CC(=O)O)C1=O` (centres undefined), the Potency was 25.9 µM (active) in test [1] and 6.51 µM (active) in test [2].

For the molecule `C=C1C(=O)O[C@@H]2C[C@H](C)[C@@H]3CC(=O)[C@H](O)[C@@]3(C)C[C@H]12`, the Potency in test [1] is 9.2 µM (active); in test [2], 11.6 µM (active).

(Values after PubChem BioAssay (NCATS).)
